The list is not random: actives were taken first. Their share in the collection is about 2.2%.
aSyn UTR inh = 5' untranslated region of α-synuclein, MLPCN primary screen. 300,000 compounds, 0.82% hits. AID 1813. inhibition, % (tested at 7.5 µM). alpha-synuclein 5'UTR reporter, inhibitor activity; in the data active = inhibition above about 60%; inconclusive = no clear call, values can overlap the other calls;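 also: H4 neuroglioblastoma cells stably carrying SNCA 5'UTR luciferase fusion; 0% = DMSO wells and 100% = positive control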
BaF3 tox = counter-screen for JAK2V617F inhibitors: parental Ba/F3 viability inhibitors. CellTiter-Glo ATP luminescence. inhibition, % at 5.6 µM. 220,000 compounds, 1.1% hits. AID 1486;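 active = inhibition above a per-campaign cutoff, the mean inhibition of all tested compounds plus 3 SD, cut at about 27% in these data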;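 also: 0% = DMSO wells and 100% = JAK Inhibitor I control wells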
IEC-6 tox-1 = kills IEC-6 intestinal cells in KLF5 counter-screen. IEC-6 cytotoxicity, luminescence viability. AID 1825. inhibition, % at 5 µM. 290,000 compounds, 0.78% hits;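 also: 0% = plate median of test compound wells and 100% = cytotoxic reference compound wells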
Ba/F3 V617F tox = loss of viability in JAK2V617F-driven Ba/F3 cells. 220,000 compounds, 1.1% hits. inhibition, % at 5.6 µM. Ba/F3 EpoR-JAK2V617F viability, ATP luminescence;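 active = inhibition above the campaign mean plus 3 SD over all tested compounds, cut at about 24% in these data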;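 also: cytokine-independent growth of Ba/F3 cells driven by EpoR plus mutant JAK2; 0% = DMSO-treated cells and 100% = JAK inhibitor I control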
APP transl inh = APP translation inhibition. 190,000 compounds, 0.82% hits. inhibition, % at 2 µM. SH-SY5Y APP 5'UTR-luciferase reporter, luminescence;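 active = inhibition above a set limit, derived from the sample mean plus 3 SD, cut at about 45% in these data; inconclusive = one replicate passes the limit while the other fails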
KLF5 inh = suppresses KLF5 promoter-driven expression; 290,000 compounds, 0.23% hits; DLD-1 KLF5 promoter-luciferase reporter, luminescence; inhibition, % at 5 µM; AID 1700;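 active = inhibition above a per-plate limit of that plate's mean compound inhibition plus 3 SD, cut at about 60% in these data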;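 also: 0% = DMSO wells and 100% = LY294002 at 200 µM; higher means less KLF5 promoter-driven luciferase light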
KLF5 confirm = confirmation of KLF5 inhibitors | shares compounds with KLF5 inh | DLD-1 KLF5 promoter firefly luciferase reporter, luminescence | inhibition, % at 4 µM | 610 compounds, 79% hits | AID 1834;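 active = inhibition above a set limit taken from the earlier primary screen, cut at about 63% in these data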;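 also: 0% = DMSO wells and 100% = LY294002 at 200 µM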
IEC-6 tox-2 = counter-screen for KLF5 inhibitors: cytotoxicity in rat IEC-6 cells; inhibition, % at 4 µM; 610 compounds, 56% hits; AID 1905; shares compounds with KLF5 inh; IEC-6 rat intestinal cells, viability luminescence; in the data active = inhibition above about 23%;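 also: cells exposed to compounds for 48 hours before viability read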
IEC-6 cytotox cf = confirmation of cytotoxic compounds in rat IEC-6 intestinal epithelial cells. shares compounds with IEC-6 tox-1. IEC-6 rat intestinal epithelial viability, luminescence. inhibition, % at 5 µM. 1,900 compounds, 63% hits. AID 1907;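 also: 0% = vehicle and 100% = reference cytotoxic drug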
Active calls of the source: *; u = inconclusive; x = no result given. Rule as the data show it, unless noted: active = inhibition above about 22%; inactive = the rest.

SMILES	aSyn UTR inh	BaF3 tox	IEC-6 tox-1	Ba/F3 V617F tox	APP transl inh	KLF5 inh	IEC-6 cytotox cf	others
Cc1ccc(S(=O)(=O)N2CCCCC2)cc1NC(=O)C1CC(=O)N(c2ccc3c(c2)OCCO3)C1 (configuration not stated)	14	x	x	x	x	x	x
COc1ccc(/C(C)=N\NC(=O)c2ccc3c(c2)OCO3)cc1OC	-13	8	3	5	-24	-47	x
CCC1N=C(SC)NC(C)=C1C(=O)c1ccccc1 (configuration not stated)	-8	7	3	1	5	-12	x
O=C(Sc1cccc2cccnc12)c1ccccc1Br	-242	x	102*	x	x	62*	99*	KLF5 confirm=17;IEC-6 tox-2=100*
Cc1ccc(N2C(=O)C3C4C=CC(CC4)C3C2=O)c([N+](=O)[O-])c1 (configuration not stated)	9	x	5	x	x	-20	x
CCc1ccc(NC(=O)c2cnn3ccccc23)cc1	78*	5	7	2	-135	87*	x	KLF5 confirm=82*;IEC-6 tox-2=3
COc1cc(C(=O)N/N=C/c2ccsc2C)cc(OC)c1OC	92*	85*	89*	83*	96*	76*	60*	KLF5 confirm=86*;IEC-6 tox-2=66*
COc1cccc(C(=O)Nc2ccc(N3CCN(C(=O)c4cccs4)CC3)cc2)c1	-162	x	77*	x	x	63*	34*	KLF5 confirm=56;IEC-6 tox-2=35*
Cc1ccc(S(=O)(=O)Oc2ccccc2/C=N/NC(N)=S)cc1	59	71*	58*	82*	91*	65*	-1	KLF5 confirm=73*;IEC-6 tox-2=57*
O[C@@H]1CN(C2CCCCC2)CC[C@H]1N1CCN(CCc2ccccc2)CC1	-15	x	-3	x	x	-17	x
COc1ccc(C(=O)/C(=C\c2ccco2)N2C=CC=CC2=C(C#N)C#N)cc1	77*	100*	83*	99*	84*	69*	62*	KLF5 confirm=48;IEC-6 tox-2=50*
O=[N+]([O-])c1ccc(Nc2ccccc2)c2nonc12	11	x	2	x	x	-25	x
CCCC(=O)NC(c1ccccc1Cl)c1ccc2cccnc2c1O (configuration not stated)	68*	x	98*	x	x	91*	76*	KLF5 confirm=91*;IEC-6 tox-2=78*
O=C(c1ccc(Br)cc1)c1cc([N+](=O)[O-])ccc1N1CCCCC1	92*	79*	87*	83*	95*	84*	60*	KLF5 confirm=82*;IEC-6 tox-2=63*
Cc1cc(C)n(-c2cc(Cl)cc(Cl)c2)c(=O)c1C#N	13	6	3	2	8	1	x
CCc1cc(=O)oc2cc3occ(C)c3cc12	5	0	6	0	4	-18	x
Cc1cccc(N2CCN(C(=O)c3ccc(CS(=O)(=O)c4ccccc4C)o3)CC2C)c1 (configuration not stated)	97*	77*	76*	75*	96*	89*	48*	KLF5 confirm=75*;IEC-6 tox-2=53*
CCOCCCNC(=O)c1cc(-c2cccnc2)nc2ccc(S(=O)(=O)N3CCC(C)CC3)cc12	8	x	24*	x	x	-49	1
Cc1cccc(NC(=O)CSc2nc3ccccc3nc2N2CCCC2)c1	34	x	32*	x	x	-10	5
CCCNC1=C(N(C(C)=O)c2cccc(F)c2)C(=O)c2ccccc2C1=O	92*	104*	65*	101*	49*	96*	41*	KLF5 confirm=51;IEC-6 tox-2=53*
COc1ccc(C2CC(c3cccs3)=NN2C(=O)CCl)cc1OC (configuration not stated)	-26	x	2	x	x	17	x
Cc1ccc2oc(C(=O)NCc3ccc(S(N)(=O)=O)cc3)cc(=O)c2c1	-5	x	-13	x	x	-46	x
O=C1[C@@H]2Cc3c([nH]c4ccccc34)C(c3ccc([N+](=O)[O-])cc3)N2C(=O)CN1C1CC1 (some centres not stated)	-34	x	80*	x	x	69*	50*	KLF5 confirm=75*;IEC-6 tox-2=45*
CCOc1ccc(Nc2cc(C)nc(-n3nc(C)cc3C)n2)cc1	63*	81*	84*	77*	96*	81*	52*	KLF5 confirm=81*;IEC-6 tox-2=56*
COc1ccc(C(=O)CC(=O)c2ccc(F)cc2)cc1	-165	x	x	x	x	x	x
SMILES	aSyn UTR inh	BaF3 tox	IEC-6 tox-1	Ba/F3 V617F tox	APP transl inh	KLF5 inh	IEC-6 cytotox cf	others
O=C(O)CCn1nnc(-c2cccs2)n1	10	2	4	2	4	-13	x
O=C1CNC(=S)N1Cc1ccc(F)cc1	-17	x	-3	x	x	6	x
COc1ccc(S(=O)(=O)/N=C2\C=C(Nc3ccc(O)cc3)C(=O)c3ccccc32)cc1	100*	x	101*	x	x	104*	100*	KLF5 confirm=114*;IEC-6 tox-2=102*
Cc1ccc2cc3c(nc2c1)OCC3	-26	-6	-1	-1	x	-22	x
Fc1cccc(NC(=S)NNc2ccccc2)c1	-140	x	6	x	x	-12	x
Cc1cccc(N(C)S(=O)(=O)c2ccc(-c3cc(C)no3)s2)c1	88*	x	78*	x	x	74*	53*	KLF5 confirm=74*;IEC-6 tox-2=55*
COc1cc(C(=O)N/N=C/C2CC=CCC2)cc(OC)c1OC (configuration not stated)	108*	79*	90*	83*	93*	64*	0	KLF5 confirm=-13;IEC-6 tox-2=-6
CC(=O)CSc1nnc(-c2ccc3c(c2)OCO3)o1	-15	4	-8	-1	-35	-67	x
Cc1ccc(C(=O)N/N=C/c2c(O)ccc3ccccc23)cn1	62*	x	39*	x	x	94*	33*	KLF5 confirm=85*;IEC-6 tox-2=15
Nc1ccn(Cc2cccc(F)c2)n1	7	1	3	0	0	-28	x
C=CCc1cccc(/C=N/NC(=O)c2ccccc2Br)c1O	2	4	22	-3	16	-35	x
CCn1c(O)c(N=NC(=O)CNC(=O)Cc2ccccc2)c2ccccc21	-4	x	2	x	x	3	x
CCSC1=C(C#N)C(c2ccc(C)s2)CC(=O)N1 (configuration not stated)	18	0	-1	-2	-2	-3	x
COc1ccccc1-c1nnc2n1N=C(c1ccc(O)c(O)c1)CS2	97*	92*	1	95*	95*	80*	x	KLF5 confirm=92*;IEC-6 tox-2=14
O=C(N/N=C\c1c(O)ccc2ccccc12)c1cncc(Br)c1	62*	x	95*	x	x	70*	65*	KLF5 confirm=86*;IEC-6 tox-2=56*
CCOCCCNC(=S)NCCCNc1nc2c(C)cc(C)cc2cc1C#N	x	6	-1	4	11	-17	x
CCOc1ccccc1NC(=O)Cn1nnc(C(=O)NCc2ccc3c(c2)OCO3)c1N	20	x	51*	x	x	51	28*
COc1cccc(NC(=O)CSc2nc3ccccc3nc2N2CCCC2)c1	24	x	9	x	x	-8	x
Cc1ccc(-c2csc3ncnc(Sc4nnc(CN5CCCCCC5=O)o4)c23)cc1	-44	-3	36*	2	26	-11	30*
